# Results: PubChem BioAssay AID1053206 (Broad Institute, 2014)
# Activity calls are given as the source filed them.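 Rule for the calls: active = compounds lowering delta-delta-Ct, meaning more Pax4 mRNA, with half-max potency at most twice the top tested dose; inconclusive = flat fit dropping 30 to 70 percent, or unreliable fit; inactive = the rest.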
# Test: Pax4 mRNA induction in alpha cells – mouse alpha TC1 cells, RT-qPCR, cherry-picks, dose response (AID 1053206)
# Details: 6 days, active compounds read low; at 19.5 µM unless noted
row,SMILES,max activity (delta-delta-Ct)
1,N#Cc1cccc(-c2ccc(C3[C@@H]4CN(C(=O)Nc5ccc(C(F)(F)F)cc5)C[C@H]3N4)cc2)c1 (stereo partly drawn),-0.156% (inactive)
2,C[C@@H]1CN([C@@H](C)CO)C(=O)Cc2cc(NC(=O)C3CCCCC3)ccc2O[C@@H]1CN(C)Cc1ccc(Cl)c(Cl)c1,-0.143% [at 1.2 µM] (inactive)
3,O=S(=O)(c1ccc(F)cc1)N1C[C@@H]2N[C@H](C1)C2c1ccc(/C=C/c2ccccc2)cc1 (stereo partly drawn),-0.01% [at 10 µM] (inactive)
4,COc1cc(CN2C[C@@H]3N[C@H](C2)C3c2ccc(-c3ccc(C#N)cc3)cc2)cc(OC)c1 (stereo partly drawn),-0.065% (inactive)
5,CN(C)C(=O)c1cccc(-c2ccc(C3[C@@H]4CN(Cc5ccccc5F)C[C@H]3N4)cc2)c1 (stereo partly drawn),0.001% [at 5 µM] (inactive)
6,CO[C@@H](CN(C)Cc1cc(F)ccc1F)[C@@H](C)CN(C(=O)Nc1ccc(C(F)(F)F)cc1)[C@H](C)CO,-0.501% [at 10 µM] (inactive)
7,C/C=C/c1ccc([C@H]2[C@@H](CO)N3C(=O)CN(Cc4ccc(F)cc4)C[C@@H]23)cc1,-0.008% [at 0.16 µM] (inactive)
8,C/C=C/c1ccc(C2[C@@H]3CN(C(=O)Nc4ccc(C(F)(F)F)cc4)C[C@H]2N3)cc1 (stereo partly drawn),-0.019% (inactive)
9,COc1ccc2c3c(n(C)c2c1)[C@@H](CO)N(CC1CC1)CC31CN(C(=O)c2ccc3c(c2)OCO3)C1,-0.004% [at 0.038 µM] (inactive)
10,CNC[C@@H]1Oc2cc(C#Cc3ccccc3OC)ccc2S(=O)(=O)N([C@H](C)CO)C[C@H]1C,-0.002% [at 0.6 µM] (inactive)
11,Fc1cccc(CN2C[C@@H]3N[C@H](C2)C3c2ccc(/C=C/c3ccccc3)cc2)c1 (stereo partly drawn),-3.37% [at 21 µM] (inactive)
12,C(=C\c1ccc(C2[C@@H]3CN(Cc4ccc5c(c4)OCO5)C[C@H]2N3)cc1)/c1ccccc1 (stereo partly drawn),-0.457% (inactive)
13,Cc1ccccc1S(=O)(=O)N1C[C@@H]2N[C@H](C1)C2c1ccc(-c2cccc(C#N)c2)cc1 (stereo partly drawn),-0.001% [at 2.6 µM] (inactive)
14,COc1cccc(-c2cccc(-c3nc(C(=O)Nc4ccc(-c5ccccc5)cc4)cc4c3[C@@H](CCO)N(S(=O)C(C)(C)C)C4)c2)c1 (stereo partly drawn),-0.152% (inactive)
15,C[C@H](CO)N1C[C@H](C)[C@@H](CN(C)Cc2ccccc2)Oc2c(NC(=O)Cc3cn(C)c4ccccc34)cccc2C1=O,-0.003% [at 10 µM] (inactive)
16,Cc1cccc(-c2ccc(C3[C@@H]4CN(Cc5cccc(F)c5)C[C@H]3N4)cc2)c1 (stereo partly drawn),-2.82% (inactive)
17,C[C@H]1CNC(=O)[C@@H](Cc2ccc(C(F)(F)F)cc2)CCn2nncc2COC1,0.001% [at 0.16 µM] (inactive)
18,COc1ccc(S(=O)(=O)Nc2ccc3c(c2)CC(=O)N([C@H](C)CO)C[C@H](C)[C@H](CN(C)Cc2ccc(C(=O)Nc4ccccc4N)cc2)O3)cc1,-0.17% (inactive)
